From PubChem BioAssay (Tox21)
Values without a mark were called inactive. Records with an inconclusive call do not appear. A call without a number means that no potency is given here. Activity calls are given as the source filed them. Unless noted, the call rests on the fitted dose curve; in most records, active means well fitted curve in the direction sought with a large enough effect in the repeat runs; inconclusive means weak or mixed curves; inactive means no such curve, though single readings can be large; an effect the other way counts as inactive or inconclusive.

What was measured:
[1] = biological target: Nuclear receptor subfamily 1 group I member 3 (Homo sapiens) (UniProt Q14994); test: qHTS assay to identify small molecule antagonists of the constitutive androstane receptor (CAR) signaling pathway (AID 1224838);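 further: HepG2 cells stably expressing hCAR with CYP2B6 luciferase reporter stimulated by CITCO; nearly all actives have a fitted effect of over 40% in size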; further: potency means the concentration at half of the fitted maximal effect
Sequence of Nuclear receptor subfamily 1 group I member 3 (Homo sapiens) (Q14994 whole entry, looked up): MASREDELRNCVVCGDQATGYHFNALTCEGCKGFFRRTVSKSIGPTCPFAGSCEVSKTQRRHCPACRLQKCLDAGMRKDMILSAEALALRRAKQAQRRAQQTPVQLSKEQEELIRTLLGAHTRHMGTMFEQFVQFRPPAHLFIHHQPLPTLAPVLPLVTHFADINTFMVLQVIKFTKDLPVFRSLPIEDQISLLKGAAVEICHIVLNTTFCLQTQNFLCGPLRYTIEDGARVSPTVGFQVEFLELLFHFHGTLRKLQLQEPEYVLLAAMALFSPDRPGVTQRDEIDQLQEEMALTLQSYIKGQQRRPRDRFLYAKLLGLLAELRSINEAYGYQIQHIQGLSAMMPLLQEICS
Summary of the method: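 Antagonist mode used CITCO at a final 50 nM to activate CAR in human hepatoma HepG2 cells carrying stable hCAR and a 2.2 kb CYP2B6 promoter-luciferase construct. Compounds were tested at 15 concentrations over 24 h, with luminescence as the end point.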

[2] = biological target: Nuclear receptor subfamily 1 group I member 3 (Homo sapiens) (UniProt Q14994); test: qHTS assay to identify small molecule agonists of the constitutive androstane receptor (CAR) signaling pathway (AID 1224839); further: nearly all actives have a fitted effect of over 15% in size; further: potency means the concentration at half of the fitted maximal effect
Summary of the method: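 Compounds tested at 15 concentrations on HepG2 cells stably harbouring hCAR and CYP2B6-2.2kb reporter constructs, co-treated with PK11195 (0.75 uM final), 24 h at 37 C; luminescent reporter signal quantified.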

[3] = qHTS assay to identify small molecule antagonists of the estrogen related receptor signaling pathway with the pleiotropic PPARgamma coactivator (PGC) from Tox21 10K library - cell viability counter screen (AID 1224840; active means well fitted cell-killing curve with a large enough effect in the repeat runs, not every such curve was filed as active; further: nearly all actives have a fitted effect of over 40% in size; further: potency means the concentration at half of the fitted maximal effect)
Summary of the method: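 Multiplexed viability counter screen in the PGC/ERR cell line: cells treated with DMSO-dissolved compounds for 17.5 hours at 37 C, then viability measured as CellTiter-Fluor fluorescence.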

[4] = biological target: Thyrotropin receptor (Homo sapiens) (UniProt P16473); test: qHTS assay to identify small molecule agonists of the thyroid stimulating hormone receptor (TSHR) signaling pathway (AID 1224843; calls by dose curve; further: nearly all actives have a fitted effect of over 45% in size)
Sequence of Thyrotropin receptor (Homo sapiens) (P16473 whole entry, looked up): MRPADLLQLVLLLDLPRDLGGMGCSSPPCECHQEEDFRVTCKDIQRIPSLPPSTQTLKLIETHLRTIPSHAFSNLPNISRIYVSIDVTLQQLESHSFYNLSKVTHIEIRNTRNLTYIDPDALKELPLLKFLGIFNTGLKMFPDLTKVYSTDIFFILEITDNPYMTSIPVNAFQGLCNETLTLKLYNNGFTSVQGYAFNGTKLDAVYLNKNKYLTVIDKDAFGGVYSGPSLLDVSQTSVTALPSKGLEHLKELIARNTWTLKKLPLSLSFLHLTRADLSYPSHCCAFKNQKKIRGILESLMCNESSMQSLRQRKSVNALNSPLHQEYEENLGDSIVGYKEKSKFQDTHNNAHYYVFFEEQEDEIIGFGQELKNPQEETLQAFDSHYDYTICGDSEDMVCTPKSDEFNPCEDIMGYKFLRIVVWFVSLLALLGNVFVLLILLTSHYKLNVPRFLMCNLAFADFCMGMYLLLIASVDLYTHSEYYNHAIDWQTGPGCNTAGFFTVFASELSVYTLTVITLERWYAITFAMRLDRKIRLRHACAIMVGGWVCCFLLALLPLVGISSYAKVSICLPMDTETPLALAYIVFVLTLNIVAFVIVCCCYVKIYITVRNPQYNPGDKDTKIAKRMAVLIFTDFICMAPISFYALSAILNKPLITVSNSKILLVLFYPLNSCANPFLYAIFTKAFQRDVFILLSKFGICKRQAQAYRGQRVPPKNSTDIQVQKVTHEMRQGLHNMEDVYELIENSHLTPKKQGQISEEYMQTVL
Summary of the method: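 HEK293/TSHR, 800 cells/well; cpd 30 min RT; add cAMP-d2 + anti-cAMP-cryptate, 1 h RT; fluorescence read on plate reader. 15-pt titration, n=3.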

[5] = qHTS assay to identify small molecule agonists of the hypoxia (HIF-1) signaling pathway - cell viability counter screen (AID 1224844; calls by dose curve; further: nearly all actives have a fitted effect of over 50% in size; further: potency means the concentration at half of the fitted maximal effect)
Summary of the method: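 Cytotoxicity was measured in parallel with the HRE-driven beta-lactamase readout: after 17 hrs of compound exposure at 37C, HRE-bla ME-180 cells received CellTiter-Glo and luminescence was recorded 30 min later.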

[6] = qHTS assay to identify small molecule agonists of H2AX (AID 1224845; active means well fitted activation curve with a large enough effect in the signal ratio in the repeat runs, not every such curve was filed as active; the % refers to the signal ratio)
Summary of the method: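 Wild-type CHO-K1 cells, plated overnight, exposed 3hr at 37C to 15 concentrations (0.76% DMSO final). Lysed, then HTRF anti-pH2AX (S139) cryptate and anti-H2AX-d2 antibodies, 24 hr room temperature; 665/620 nm emission read.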

[7] = qHTS assay to identify small molecule agonists of the hypoxia (HIF-1) signaling pathway (AID 1224846; active means well fitted activation curve with a large enough effect in the signal ratio in the repeat runs, not every such curve was filed as active; the % refers to the signal ratio)
Summary of the method: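 Compounds from the Tox21 10K library, dissolved in DMSO, are tested for induction of a hypoxia response element–controlled beta-lactamase reporter in ME-180 cells. Exposure lasts 17 hrs at 37C after a 5 hr settling period, followed by CCF4-AM FRET substrate.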

[8] = qHTS assay to identify small molecule agonists of H2AX - cell viability counter screen (AID 1224847; calls by dose curve; further: nearly all actives have a fitted effect of over 30% in size; further: potency means the concentration at half of the fitted maximal effect)
Summary of the method: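 Compounds tested at 15 concentrations were incubated 3 hr at 37C with wild-type CHO-K1 cells; cellular ATP-based luminescence (CellTiter-Glo) indicated viability.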

[9] = qHTS RealTime-Glo MT Cell Viability Assay in HepG2 cells - 24 hour (AID 1224867); further: nearly all actives have a fitted effect of over 50% in size; further: potency means the concentration at half of the fitted maximal effect
Summary of the method: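 Compound treatment began 5 h after plating HepG2 cells (600/well) with NanoLuc luciferase and prosubstrate. Plates stayed at 37 C for 40 h; luminescence was captured at six time points, 0 h through 40 h.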

[10] = A CellTox Green Cytotoxicity Assay to monitor cytotoxicity in HEK293 cells - 0 hour (AID 1224869); further: nearly all actives have a fitted effect of over 50% in size
Summary of the method: (§1)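 Cells (HEK293, 600/well) and dye reagent are dispensed together. After 5 h at 37 C, 23 nL compound is pinned in. Plates stay at 37 C for 40 h with fluorescence read at 0h, 8h, 16h, 24h, 32h and 40h.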

[11] = qHTS RealTime-Glo MT Cell Viability Assay in HepG2 cells - 40 hour (AID 1224870); further: nearly all actives have a fitted effect of over 50% in size; further: potency means the concentration at half of the fitted maximal effect
Summary of the method: (§2)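 HepG2 cells (600/well) mixed with RealTime-Glo MT reagent, settled 5 h at 37 C/5% CO2 before compound addition. Nonlytic NanoLuc luminescence from viable-cell prosubstrate reduction read repeatedly during 40 h treatment at 37 C.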

[12] = A CellTox Green Cytotoxicity Assay to monitor cytotoxicity in HEK293 cells - 40 hour (AID 1224871); further: nearly all actives have a fitted effect of over 45% in size; further: potency means the concentration at half of the fitted maximal effect
Summary of the method: as §1

[13] = qHTS RealTime-Glo MT Cell Viability Assay in HEK293 cells - 32 hour (AID 1224868); further: nearly all actives have a fitted effect of over 50% in size; further: potency means the concentration at half of the fitted maximal effect
Summary of the method: (§3)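 Quantitative high-throughput screen of the Tox21 10K library in HEK293: cells and RealTime-Glo reagents plated together, compound added at 5 h, luminescence monitored through 40 h at 37 C.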

[14] = qHTS RealTime-Glo MT Cell Viability Assay in HEK293 cells - 16 hour (AID 1224872); further: nearly all actives have a fitted effect of over 50% in size; further: potency means the concentration at half of the fitted maximal effect
Summary of the method: as §3

[15] = qHTS RealTime-Glo MT Cell Viability Assay in HepG2 cells - 8 hour (AID 1224873); further: nearly all actives have a fitted effect of over 55% in size; further: potency means the concentration at half of the fitted maximal effect
Summary of the method: as §2

[16] = qHTS RealTime-Glo MT Cell Viability Assay in HEK293 cells - 40 hour (AID 1224874); details: RealTime-Glo luminescence; max response: stronger effect = lower value; further: nearly all actives have a fitted effect of over 50% in size; further: potency means the concentration at half of the fitted maximal effect
Summary of the method: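 Real-time viability in HEK293: signal arises when living cells convert a prosubstrate for NanoLuc in the medium, so luminescence tracks viable cell number. Compound (23 nL, DMSO) added 5 h post-seeding; kinetic reads at 0–40 h, 37 C.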

[17] = qHTS assay to identify small molecule agonists of the estrogen related receptor signaling pathway with the pleiotropic PPARgamma coactivator (PGC) from Tox21 10K library (AID 1224842); further: nearly all actives have a fitted effect of over 15% in size
Summary of the method: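 PGC/ERR reporter cell line, 2,000 cells per well, incubated 6 h at 37 C before 23 nL compound in DMSO was added. After 18 h at 37 C, One-Glo luminescence read following 30 min at room temperature.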

[18] = qHTS assay to identify small molecule antagonists of the estrogen related receptor (ERR) signaling pathway from Tox21 library (AID 1224848)
Summary of the method: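 Compounds dissolved in DMSO are pin-transferred onto ERR reporter cells (2,000 per well) that have settled for 6 h at 37 C. Plates then incubate 18 h at 37 C before ONE-Glo luciferase reagent and a luminescence read 30 min later.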

[19] = qHTS assay to identify small molecule agonists of the estrogen related receptor (ERR) signaling pathway from Tox21 library (AID 1224849; calls by dose curve; further: nearly all actives have a fitted effect of over 15% in size); details: ERR reporter cell line, ONE-Glo luciferase, 18 h; at 92.4 µM (top of the series) unless noted
Summary of the method: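 Cells carrying the ERR reporter were plated and allowed to settle for 6 h, exposed to library compounds for 18 h at 37 C, then lysed with ONE-Glo and luminescence measured.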

SMILES	Potency [1]	Potency [2]	Potency [3]	Potency [4]	Potency [5]	Potency [6]	Potency [7]	Potency [8]	Potency [9]	Potency [10]	Potency [11]	Potency [12]	Potency [13]	Potency [14]	Potency [15]	max response [16]	Potency [17]	Potency [18]	activity change, positive = activation [19]	Potency [16]
CC(C)(C)c1ccc(OC2CCCCC2O)cc1 (stereo not drawn)	inactive	27.3 µM (active)	inactive	inactive	inactive	inactive	inactive	71.3 µM (active)	inactive	inactive	inactive	49 µM (active)								
CC(CC(C)(C)C)CC(C)(C)CC(C)(C)C (stereo not drawn)	inactive	inactive	inactive	inactive	inactive	inactive	inactive	inactive	inactive	inactive		inactive	inactive	inactive	inactive	3.32%				
COCCC(=O)OC	inactive	inactive	inactive	inactive	inactive		inactive	inactive	inactive		inactive	inactive	inactive	inactive	inactive	1.08%				
NCc1ccco1	inactive	inactive	inactive	inactive	inactive	inactive	inactive	inactive	inactive		inactive	inactive		inactive	inactive	18.6%				
CN[C@H]1CC[C@@H](c2ccc(Cl)c(Cl)c2)c2ccc(S(N)(=O)=O)cc21	61.1 µM (active)	inactive	61.1 µM (active)					113 µM (active)	24.5 µM (active)	inactive	21.9 µM (active)	27.5 µM (active)	19.5 µM (active)	24.5 µM (active)	49 µM (active)		inactive	61.1 µM (active)	-79%	19.5 µM (active)
O=C1OCc2ccccc21	inactive	inactive	inactive	inactive	inactive	inactive		inactive	inactive	inactive	inactive	inactive	inactive	inactive	inactive	15.2%				
CCc1cccc(C)c1N(C(=O)C(=O)O)C(C)COC (stereo not drawn)	inactive	inactive	inactive	inactive	inactive	inactive	inactive	inactive	inactive	inactive	inactive	inactive	inactive	inactive	inactive	10.9%				
C/C(=N\[Si](C)(C)C)O[Si](C)(C)C	inactive	inactive	inactive		inactive	inactive		inactive		inactive	inactive	inactive	inactive	inactive	inactive	-1.35%				
CC(=O)[C@]1(O)Cc2c(O)c3c(c(O)c2[C@@H](O[C@H]2C[C@H](N)[C@H](O)[C@H](C)O2)C1)C(=O)c1ccccc1C3=O	0.237 µM (active)	inactive	11.9 µM (active)					inactive	6.01 µM (active)	inactive		inactive	0.0756 µM (active)	0.535 µM (active)						0.0601 µM (active)
CN1CCN(c2ccccc2/C=C2\SCCN(c3ccc(Cl)c(Cl)c3)C2=O)CC1	inactive	inactive	48.6 µM (active)		49 µM (active)			50.5 µM (active)		inactive	21.9 µM (active)	43.6 µM (active)	12.3 µM (active)	12.3 µM (active)	49 µM (active)		inactive	24.3 µM (active)	-79.7%	12.3 µM (active)
CSc1nnc(C(C)(C)C)c(=O)[nH]1	inactive	inactive	inactive		inactive	inactive			inactive	inactive	inactive	inactive	inactive	inactive	inactive	1.65%				
CCOC(=O)[C@H](C)O	inactive	inactive	inactive		inactive	inactive	inactive	inactive	inactive		inactive		inactive	inactive	inactive	7.55%				
Cc1ccc2nc(-c3ccc(N)cc3)sc2c1S(=O)(=O)O	inactive	9.54 µM (active)	inactive	inactive	inactive			inactive	inactive		inactive	inactive	inactive	inactive		-21.6%				
[Cl][Dy]([Cl])[Cl]	inactive	inactive	inactive	inactive	inactive	inactive	inactive	inactive	inactive	inactive	inactive	inactive	inactive	inactive	inactive	-3.97%				
CCc1cccc(C)c1N(C(=O)CS(=O)(=O)O)C(C)COC (stereo not drawn)	inactive	inactive	inactive	inactive	inactive	inactive	inactive	inactive	inactive		inactive	inactive	inactive	inactive	inactive	-1.03%				
